# Assay outcomes (PubChem BioAssay)
# Hits are enriched below; roughly 12% of the tested compounds scored in any of these assays.
# G9a block: blocks human histone lysine methyltransferase G9a; Q96KQ7; AID 504332; Potency, µM (titrated, usually from 102 µM), for the others: top-dose activity, negative = inhibition, actives largely listed as inhibitors; G9a H3K9 monomethylation, AlphaScreen, 2 h; 350,000 compounds, 8.8% hits; also: % is scaled to controls: 0 for no effect and ±100 for the full control effect; nearly all actives have a fitted effect of over 75% in size
# Target sequence (Q96KQ7 913-1193 limits assumed): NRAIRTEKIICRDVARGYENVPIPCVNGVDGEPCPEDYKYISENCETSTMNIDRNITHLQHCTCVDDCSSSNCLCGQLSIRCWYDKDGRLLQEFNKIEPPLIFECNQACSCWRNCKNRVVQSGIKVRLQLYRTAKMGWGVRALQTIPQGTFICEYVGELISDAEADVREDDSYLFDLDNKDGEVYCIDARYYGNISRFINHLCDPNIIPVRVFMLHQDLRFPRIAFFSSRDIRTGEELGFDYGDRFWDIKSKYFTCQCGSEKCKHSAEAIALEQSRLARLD
#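 Step 1: enzyme (final 20 nM) with compound, 15 min RT. Step 2: substrate peptide 500 nM and SAM 20 uM, 2 h RT. Step 3: anti-H3K9me1 antibody and AlphaScreen beads, 10 min, then plate read.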
# HP1b binding inh: blocks HP1-beta chromodomain binding to methylated histone tails | 390,000 compounds, 0.56% hits | Potency, µM (series often up to 114 µM), inactives show top-dose activity change, negative = inhibition, usual class: inhibitors | P83916 | AID 540317 | AlphaScreen HP1-beta / biotin-H3K9me3 peptide binding; also: nearly all actives have a fitted effect of over 70% in size
# Target sequence (P83916 whole entry, looked up): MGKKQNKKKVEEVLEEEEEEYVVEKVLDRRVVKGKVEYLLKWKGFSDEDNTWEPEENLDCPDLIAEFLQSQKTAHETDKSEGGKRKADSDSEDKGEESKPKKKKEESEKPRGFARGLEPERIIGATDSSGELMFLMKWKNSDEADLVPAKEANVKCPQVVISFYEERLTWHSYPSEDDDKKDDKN
#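 Compound inhibition of the preformed complex between 50 nM HP1-beta and 50 nM biotinylated H3K9me3 peptide was read by AlphaScreen. Buffer was PBS pH 7.4 with 0.01% Tween-20. Incubations ran 30 min at room temperature, with 10 ug/mL donor/acceptor beads.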
# Sfp inh: Sfp phosphopantetheinyl transferase inhibition; Q9F4F7; Biochemical Sfp PPTase activity, qHTS; Potency, µM, without a hit: largest response in the series, negative = inhibition, actives largely listed as inhibitors; 310,000 compounds, 3.5% hits;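 also: the enzyme is Sfp with the accession as filed and its product quenches rhodamine fluorescence; 0% = enzyme reaction without inhibitor and -100% = no enzyme wells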
#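 Reaction rates are the 30-min fluorescence difference (ex 525, em 598 nm) in wells containing 15 nM Sfp, 5 uM rhodamine-CoA and 12.5 uM BHQ-2-YbbR at pH 7.6 with 10 mM MgCl2.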
# JMJD2A Tudor inh: inhibitors of human JMJD2A Tudor domain. AlphaScreen JMJD2A-Tudor / H3K4me3 peptide binding. AID 504339. 390,000 compounds, 4.4% hits. Potency, µM (series often up to 114 µM), for inactives: at the top dose activity change, negative = inhibition, most hits filed as inhibitors. O75164; also: % is scaled to controls: 0 for no effect and ±100 for the full control effect; nearly all actives have a fitted effect of over 50% in size
# L3MBTL1 block: L3MBTL1 (human) inhibition; AlphaScreen L3MBTL1–H3K9me1 peptide binding; Potency, µM (top dose mostly 57.1 µM), for inactives: at the top dose activity, negative = inhibition, usual class: inhibitors; 230,000 compounds, 0.66% hits; also: % is scaled to controls: 0 for no effect and ±100 for the full control effect; nearly all actives have a fitted effect of over 60% in size
#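 AlphaScreen assay: L3MBTL1 (50 nM final) was preincubated 30 min at room temperature with biotinylated H3(1-15)K9me1 peptide (75 nM final), then 30 min with library compounds; streptavidin donor and nickel chelate acceptor beads (10 ug/mL final) added, 30 min dark.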
# BAZ2B inh: BAZ2B (human) inhibition; Q9UIF8; AlphaScreen BAZ2B-H3K14Ac peptide displacement; Potency, µM (titrated, usually from 114 µM), for the others: at the highest dose activity change, negative = inhibition, actives largely listed as inhibitors; 360,000 compounds, 4.4% hits; AID 504333; also: % is scaled to controls: 0 for no effect and ±100 for the full control effect; nearly all actives have a fitted effect of over 60% in size
#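 AlphaScreen displacement: compounds (up to 110uM) incubated 30 min at room temperature with a preformed 50 nM BAZ2B/50 nM biotinylated H3K14Ac peptide complex in PBS pH 7.4 with Tween-20. Donor and acceptor beads at 10 ug/mL final added, 20 min light-protected before reading.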
# * marks the source's active call; other numbers are inactive results; ? = inconclusive; · = no result given; [ ] = dose if it differs, or a comment. Calls follow the shape of the dose curve; as a rule, active = well fitted curve in the direction sought with a large enough effect; inconclusive = small, poorly fitted or top-dose-only effect, or another doubt; inactive = no such curve, though single readings can be large; an effect the other way counts as inactive or inconclusive. Potency is read from the fitted curve at half-maximal effect.
SMILES,G9a block,HP1b binding inh,Sfp inh,JMJD2A Tudor inh,L3MBTL1 block,BAZ2B inh
CCN(c1ccc(C)cc1C)S(=O)(=O)c1nnc(NC(=O)c2ccccc2OC)s1,-30%[59 µM],30%,·,-4%,·,-1%
Cc1[nH]c2ccccc2c1C1(O)C(=O)N(Cc2ccccc2)c2ccc(Cl)cc21 (centres undefined),?,-11%,·,?,·,?
CN(C)/[N+]([O-])=N/Oc1cc(O/[N+]([O-])=N/N2CCCC2CO)c([N+](=O)[O-])cc1[N+](=O)[O-] (centres undefined),·,2%,79µM*,-25%,·,·
O=C(CCC(=O)NCc1ccccc1)NCc1ccccc1,?,18%,18%,4%,0%,-27%
Cc1ccc(-c2nc3c4ccccc4[nH]c(=O)n3n2)cc1,-32%[59 µM],50%,·,-30%,·,2%
CCOc1cc(C(=S)N2CCOCC2)ccc1OC(=O)c1ccccc1,22µM*,-25%,79µM*,-34%,-15%,?
Cc1ccc(S(=O)(=O)/N=C(\N)Nc2nc(C)c3ccccc3n2)cc1,12%,14%,89µM*,-25%,-10%,-7%
Cn1cncc1C#Cc1ccc2cc(CCO)oc(=O)c2c1,1%[0.501 µM],41%,·,-28%,-19%,56µM*
COc1ccccc1-c1ccc(C(=O)O)o1,-51%[12.7 µM],21%,11%,-22%,·,-6%
O=C(CCCCCn1c(=O)[nH]c2ccccc2c1=O)NCCc1ccccc1,7%[59 µM],30%,·,-15%,·,3%
C[C@H](NC(=O)c1nc[nH]c1C(=O)N1CCNCC1)C(=O)OC(C)(C)C,?,16%,·,35µM*,-3%,50µM*
COc1ccc2c(c1)c1c(c(=O)n(-c3ccccc3C)c(=O)n1C)n2C,-22%[59 µM],-4%,·,-14%,·,-3%
CC1(C)C2CCC(C2)C1(C)NC(=O)CNCc1cccs1 (centres undefined),11µM*,?,89µM*,25µM*,5%,·
COc1ccc(C(=O)CSc2nnc(-c3ccco3)n2C)cc1,-8%[59 µM],32%,-8%,-9%,0%,5%
O=C(Cn1cc(S(=O)(=O)Cc2ccccc2F)c2ccccc21)N1CCOCC1,22µM*,45%,-16%,-12%,·,-18%
CCC(=O)N1CCc2cc(Br)cc(S(=O)(=O)NCc3ccco3)c21,45µM*,17%,-6%,-15%,-2%,-5%
CC(C)c1ccc(NC(=O)Cn2c(=O)n(Cc3nc(-c4ccccc4)no3)c(=O)c3cc4c(cc32)OCO4)cc1,1%[59 µM],38%,·,9%,·,-2%
COCCn1c(SCC(=O)Nc2cc(C)cc(C)c2)nnc1C(C)C,1%,44%,6%,-3%,-4%,-1%
CCN1CCN(c2cc(C)c3cc(NC(=O)c4ccc(OC)c(OC)c4)ccc3n2)CC1,71µM*,11%,-7%,-33%,·,-28%
O=C(CSc1nnc2scc(-c3ccccc3)n12)c1ccc2c(c1)OCCO2,89µM*,23%,-13%,-2%,·,9%
Cc1cccc(CCNc2ncnc3onc(-c4ccc(Cl)cc4)c23)c1,24%[59 µM],74%,·,19%,·,3%
CCCN(CCC(=O)Nc1cc(OC)cc(OC)c1)CC1CC1,45µM*,10%,?,-34%,2%,?
COCCSc1ccccc1C(=O)Nc1cc(C)cc(C)c1,4.5µM*,52%,?,1%,4%,0%
Cc1cccc(NC(=S)N/N=C(\c2ccccc2)C(C)C)c1,·,-7%,-12%,-28%,-25%,-36%
COc1ccc(CN2CCNC(=O)C2CC(=O)NC2CCCC2)c(C)c1C (centres undefined),45µM*,12%,-5%,20µM*,·,?
SMILES,G9a block,HP1b binding inh,Sfp inh,JMJD2A Tudor inh,L3MBTL1 block,BAZ2B inh
CN(C)c1ccc(C(C(=O)NCc2ccccc2)N(Cc2ccco2)C(=O)c2snc(C(N)=O)c2N)cc1 (centres undefined),35µM*,-16%,7%,?,·,?
Cc1cc(=O)oc(C)c1C(=O)O,-36%[12.7 µM],6%,13%,-28%,4%,-19%
CCOC(=O)N1CCN([N+]([O-])=NOc2cc(O/N=[N+](\[O-])N(C)C)c([N+](=O)[O-])cc2[N+](=O)[O-])CC1,·,12%,?,-19%,·,·
CSc1ccc(Nc2nn(-c3ccc(OC(F)(F)F)cc3)nc2C(C)=O)cc1,8%[59 µM],5%,·,-20%,·,2%
CCC(CO)Oc1cc(NCc2cccc(Cl)c2)c2ncn(C(C)C)c2c1 (centres undefined),·,?,·,25µM*,?,·
COc1cc(NC(=O)N2CCSc3ccccc32)cc(OC)c1OC,-22%[59 µM],-17%,·,-25%,·,?
CCOC(=O)C1CCN(Cc2nc3ccc(Cl)cc3n2CCO)CC1,?,14µM*,?,1.1µM*,6%,45µM*
CCOc1ccc(-c2nn(-c3ccccc3)cc2/C=C2\SC(=S)N(Cc3ccco3)C2=O)cc1,9%[59 µM],-2%,1%,?,2%,-9%
CN(C)c1ccc(-c2nc(N(C)Cc3ccco3)c3ccccc3n2)cc1,·,·,25µM*,·,·,·
COc1ccc(C(=O)C2CCCN(Cc3cc(Cl)ccc3O)C2)c(OC)c1 (centres undefined),·,60%,13%,15%,46%,45%
Cc1cc(C)c(NC(=S)NC(CO)(CO)CO)c(C)c1,10µM*,16%,-6%,89µM*,·,2%
CSc1cc2c(cc1C(F)(F)F)N(C(=O)Nc1cccnc1)CC2,·,·,2%,·,·,·
O=S1(=O)C2CC3CCC2(CN1Cc1ccccc1)O3 (centres undefined),·,40%,4%,-5%,·,·
